Source: PubChem BioAssay
Rows were chosen to be rich in hits. Some 4.1% of all compounds tested hit in one or more screens of this group.
DAX1 inh-1: inhibits human nuclear receptor DAX1; P51843; HEK293 Gal4-DAX1 luciferase reporter, luminescence; inhibition, % at 6.75 µM; 340,000 tested, 0.99% active; AID 504766;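 active = inhibition above the mean over all tested compounds plus 3 SD, cut at about 4.2% in these data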;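 also: inhibition shows as a rise in luminescence from relieved DAX1 repression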
DAX1 inh-2: blocks DAX1 repression of SF-1 activated StAR promoter; HEK293T StAR-luciferase reporter, SF-1/DAX-1 repression relief; inhibition, % at 6.8 µM; 370,000 tested, 1.1% active; AID 652010;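 active = inhibition above the mean over all tested compounds plus 3 SD, cut at about 3.6% in these data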;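 also: higher inhibition means more luminescence from relief of DAX-1 repression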
ssDAF-12 act: activators of S. stercoralis DAF-12 nuclear receptor; HEK293 ssDAF-12/GRIP1 lit1-tk-luc reporter, luminescence; % of 3 µM dafachronic acid response; activation, % at 6.8 µM; 370,000 tested, 1% active;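 active = activation above the mean over all tested compounds plus 3 SD, cut at about 0.9% in these data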
hcDAF12 agonist: H. contortus DAF-12 activation, primary screen; HEK293 hcDAF-12 lit1-tk-luc reporter, luminescence; 0% DMSO, 100% Δ7-dafachronic acid; activation, % at 6.8 µM; 370,000 tested, 1.4% active; AID 652067;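 active = activation above the mean of all tested compounds plus 3 SD, cut at about 5.5% in these data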
hgDAF-12 ag: activates the H. glycines DAF-12 receptor ligand-binding domain; HEK293 GAL4-hgDAF12 UAS-luciferase reporter, agonist luminescence; normalized to butyrate control; activation, % at 6.8 µM; 370,000 tested, 1.8% active;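 active = activation above a cutoff set at the mean of all screened compounds plus 3 SD, cut at about 10% in these data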
DAX1 inh confirm: NR0B1 (human) inhibition, confirmation. inhibition, % at 6.8 µM. HEK293T StAR-promoter luciferase reporter, SF-1/DAX-1 repression. shares compounds with DAX1 inh-2. AID 652134. 2,400 tested, 87% active;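 active = inhibition above the average of every tested compound plus 3 SD, cut at about 3.8% in these data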;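 also: active compounds raise luminescence by relieving repression of the StAR reporter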
SF1 AF2mut Luc: counter-screen for DAX1 inhibitors: nonselective inhibitors with SF-1 AF2 mutant. shares compounds with DAX1 inh-2. HEK293 StAR-luciferase, luminescence. inhibition, % at 6.8 µM. 2,400 tested, 78% active. AID 652136;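 active = inhibition above the mean of all tested compounds plus 3 SD, cut at about 3% in these data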
LXR ag: LXR-beta agonism as hcDAF-12 counter-screen. HEK293 Gal4-LXR tk-luc reporter, luminescence, 24 h; normalized: DMSO 0%, positive control 100%. 3,400 tested, under 10 active. activation, % at 6.8 µM. AID 743027. shares compounds with hcDAF12 agonist;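 active = mean percent activation of the reporter above a cutoff set as the average over tested compounds plus their standard deviation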
Target sequence (P55055 whole entry, looked up, the tested form may be a part): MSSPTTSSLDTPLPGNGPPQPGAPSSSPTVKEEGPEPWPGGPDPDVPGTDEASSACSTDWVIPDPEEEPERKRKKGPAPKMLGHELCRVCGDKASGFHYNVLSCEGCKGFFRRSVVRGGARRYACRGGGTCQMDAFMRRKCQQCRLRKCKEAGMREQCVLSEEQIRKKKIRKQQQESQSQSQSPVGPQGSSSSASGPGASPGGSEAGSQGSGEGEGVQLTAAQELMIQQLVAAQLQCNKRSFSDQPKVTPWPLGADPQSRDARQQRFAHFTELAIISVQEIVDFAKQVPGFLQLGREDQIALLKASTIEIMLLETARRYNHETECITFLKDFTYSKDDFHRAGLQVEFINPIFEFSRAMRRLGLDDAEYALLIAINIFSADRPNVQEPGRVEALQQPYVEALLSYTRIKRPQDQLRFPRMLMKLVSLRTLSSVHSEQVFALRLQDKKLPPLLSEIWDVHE
hcDAF12 conf: hcDAF-12 agonism, confirmation assay | 3,400 tested, 61% active | HEK293 hcDAF-12 lit1-tk-luc reporter, luminescence; % of Δ7-dafachronic acid response | shares compounds with hcDAF12 agonist | AID 743032 | activation, % at 6.8 µM;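 active = mean activation across triplicate tests above the threshold derived from the earlier primary screen, cut at about 5.5% in these data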
Hits are given with their value; . = inactive; / = no result given.

SMILES	DAX1 inh-1	DAX1 inh-2	ssDAF-12 act	hcDAF12 agonist	hgDAF-12 ag	DAX1 inh confirm	SF1 AF2mut Luc	LXR ag	hcDAF12 conf
CC(C)CNC(=O)C1(C)CCCN1C(=O)c1c(Cl)cccc1Cl (stereo not drawn)	/	.	.	.	.	/	/	/	/
CCCNC(=O)c1cc(C2CCCN(C(=O)C3CC3)C2)on1 (stereo not drawn)	/	.	.	.	.	/	/	/	/
COc1cccc(C(=O)n2ccc3ccc(-c4ccc5ccn(Cc6ccc(C#N)cc6)c5c4)cc32)c1	/	.	.	.	.	/	/	/	/
O=C(c1ccc(Br)cc1)N1CCC(C(=O)N2CCN(c3ccccc3)CC2)CC1	.	.	.	.	.	/	/	/	/
CC(=O)Nc1ccc(S(=O)(=O)Nc2nc3ccc(C)cc3s2)cc1	.	.	.	.	.	/	/	/	/
O=C(CSc1ccc(-c2ccncc2)nn1)N1CCCCC1	.	.	.	.	.	/	/	/	/
CCC[C@H]1[C@@H](NC(=O)c2ccc(N(C)C)cc2)CC[C@@]23CCCN2C(=O)CCC[C@@H]13	/	/	.	.	.	/	/	/	/
Nc1ccc2nc(CCc3ccccc3)[nH]c2c1	.	.	.	.	.	/	/	/	/
N#C/C(=C\c1ccc[nH]1)C(=O)Nc1ccccc1F	.	7.4	4.3	12	12	9.5	7.0	.	8.6
O=C(/C=C/Nc1ccccc1F)c1cccs1	.	5.7	3.9	26.2	29.1	15.2	7.8	.	22.5
O=c1[nH]c(=O)n([C@H]2C[C@H](O)[C@@H](CO)O2)cc1Br	.	13.3	.	8.8	37.5	14.0	5.5	.	12.0
CCOC(=O)c1cc(-c2cccc(O)c2)oc1C	/	6.2	3.3	9.8	14	3.8	3.2	.	13
COC(=O)C1CN(Cc2ccc(F)cc2)CCS(=O)(=O)N1Cc1ccc(C(F)(F)F)cc1 (stereo not drawn)	/	.	.	.	.	/	/	/	/
Clc1ccc(C=Cc2ccccn2)c(Cl)c1	.	7.9	1.2	8.2	13	12	6.8	.	15
CN1/C(=C\C(=O)c2cccs2)Sc2ccccc21	.	4.6	2.9	21	17	10	7.0	.	21
COc1cccc(C(=O)Nc2ccccc2)c1	.	.	.	.	.	/	/	/	/
CCn1c(=O)c(-c2cc(=O)[nH][nH]2)c(O)c2ccccc21	.	.	.	.	.	/	/	/	/
CCNC(=S)NNC(=O)CSc1nnc(SCc2cccc3ccccc23)s1	/	.	.	.	.	/	/	/	/
O=C1NC(=O)c2cc(NC(=O)C3CCCO3)ccc21 (stereo not drawn)	.	.	.	.	.	/	/	/	/
CN(c1ccc(O)cc1)c1nc(-c2ccccc2)cs1	.	5.0	.	8.8	20	12	6.0	.	6.2
CC(=O)N1CCN(c2ccc(NC(=O)c3ccccc3Cl)cc2)CC1	.	.	.	.	.	/	/	/	/
CCOC(=O)C1CCCN(C(=O)CCc2nnc(-c3ccc(C(C)=O)s3)o2)C1 (stereo not drawn)	.	5.5	.	6.8	13	5.8	5.9	.	6.1
COc1cccc(NC(=O)CN(C)C(=O)CCNC(=O)c2ccccc2OC)c1	.	.	.	.	.	/	/	/	/
CCOC(=O)N1CCN(C(=O)C2CC(c3ccccc3OC)=NO2)CC1 (stereo not drawn)	.	.	.	.	.	/	/	/	/
O=C(CSc1nnc(COc2ccccc2)n1-c1ccccc1)Nc1ccc2c(c1)OCCO2	/	.	.	.	.	/	/	/	/
SMILES	DAX1 inh-1	DAX1 inh-2	ssDAF-12 act	hcDAF12 agonist	hgDAF-12 ag	DAX1 inh confirm	SF1 AF2mut Luc	LXR ag	hcDAF12 conf
Fc1ccccc1/C=C/c1ccc2ccccc2n1	.	5.8	2.2	20	15	14	3.5	.	13
c1ccc(-c2csc(Nc3ccc4c(c3)OCCO4)n2)cc1	.	6.9	3.1	15.0	18.6	19.9	7.0	.	16.3
Cc1ccc2nc(-c3sc4nc(C)ccc4c3N)[nH]c2c1	.	5.8	3.2	14.2	15.0	18.9	13.1	.	28.1
Nc1[nH]c(C(=O)c2ccc(Br)cc2)c(-c2ccccn2)c1C(=O)NCCc1c[nH]c2ccccc12	/	.	.	.	.	/	/	/	/
COC(=O)C(Cc1c[nH]c2ccccc12)NC(=O)c1cncc(Br)c1 (stereo not drawn)	.	.	.	.	.	/	/	/	/
O=C(COC(=O)c1cc(S(=O)(=O)N2CCOCC2)ccc1Cl)Nc1ccccc1Cl	.	.	.	.	.	/	/	/	/
Nc1nn2cc(-c3ccccc3)nc2c2ccccc12	.	11.0	6.0	19.4	21.3	18.7	10.1	.	21.5
O=C(CCc1nnc(C2(c3ccc(Cl)cc3)CCC2)o1)NC1CC1	.	.	.	.	.	/	/	/	/
COc1ccc(-c2nc3ccccc3s2)cc1	.	6.1	.	12.2	12.6	13.7	3.6	.	12.9
Cc1cc(C(=O)c2ccccc2)nc2ccccc12	.	.	.	.	.	/	/	/	/
CCOc1ccc(N/C=C/C(=O)c2ccccc2)c([N+](=O)[O-])c1	.	7.5	.	11.1	.	.	.	.	.
CCc1cc(-c2ccc3c(c2)COc2c4ccccc4nn2-3)on1	.	4.5	.	7.0	.	11.0	5.1	.	9.3
COC(=O)c1ccc(Cn2c(C)c(C(=O)NCc3cccc([N+](=O)[O-])c3)sc2=O)o1	/	.	.	.	.	/	/	/	/
O=C(Nc1cccc(O)c1)C(=O)Nc1ccccn1	.	6.1	.	8.2	.	10	5.6	.	.
CCOC(=O)c1cc(C(C)=O)c(=O)[nH]c1C	.	.	.	.	.	/	/	/	/
O=C(/C=C/Nc1ccc(Br)cc1F)c1ccco1	.	6.0	1.5	13.8	22.8	7.7	.	.	9.9
O=C1Cc2c([nH]c3ccc(Br)cc23)-c2ccccc2N1	.	7.5	.	11	11	6.4	.	.	8.5
Cc1cccc(/C=N/Nc2nncc3ccccc23)c1	.	14	.	12	18	12	4.9	.	12
Cc1ccsc1C(=O)OCc1csc(-c2ccccc2)n1	.	4.7	2.7	13.2	16.3	21.1	14.1	.	13.8
CCN(CC(=O)Nc1cccc(OC)c1)C(=O)C1CC(=O)N(Cc2ccccc2Cl)C1 (stereo not drawn)	.	.	.	.	.	/	/	/	/
CC(C)(C)OC(=O)/C=C/[C@@H](CCCCl)Sc1ccc(C(C)(C)C)cc1	/	.	.	.	.	/	/	/	/
CCc1nc2c(OCc3cccc(Cl)c3)cccn2c1N(C)C(=O)c1ccco1	/	.	.	.	.	/	/	/	/
Cc1cc(C)nc(Nc2nc(-c3ccccc3)cs2)n1	.	4.5	5.0	22.1	18.4	19.6	8.4	.	36.9
COC(=O)C1=C(C)N(C)C(=NCc2ccccc2C(F)(F)F)NC1c1ccc(C(F)(F)F)cc1 (stereo not drawn)	/	.	.	.	.	/	/	/	/
O=C(NCCc1nc2ccccc2n1CCOc1cc(F)ccc1F)C1CCCCC1	/	/	.	.	.	/	/	/	/
